High-throughput results: PubChem BioAssay, several laboratories
Hits are enriched below; roughly 4.9% of the tested compounds scored in any of these assays.
tim23-1 inh: growth inhibitors of tim23-1 mutant yeast; S. cerevisiae tim23-1 growth, BacTiter-Glo luminescence, 24 h; inhibition, % at 20 µM; actives 1.3% (n = 330,000); AID 463212;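 active means growth inhibition of the mutant yeast at or above 50%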;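 further: temperature-sensitive mutant grown at 25 °C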
NALP1 yeast inh: NALP1 inhibition; S. cerevisiae NALP1/ASC/caspase-1 growth, X-gal OD620, 72 h; inhibition, % at 10 µM; actives 0.61% (n = 280,000); AID 2071; in the data active means inhibition mostly above about 24%, no sharp cut-off; inactive means mostly below about 32%
tim10-1 inh: inhibits growth of tim10-1 mutant yeast; inhibition, % at 20 µM; actives 2.2% (n = 330,000); AID 463190; S. cerevisiae tim10-1 ts strain growth, BacTiter-Glo, 24 h;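 active means inhibition of at least 40%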;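 further: mutant grown at 25 °C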
TIM10 inh: growth inhibitors of TIM10 yeast strain; S. cerevisiae TIM10 strain growth, BacTiter-Glo luminescence, 24 h; inhibition, % at 10 µM; actives 1.4% (n = 330,000);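 active means inhibition of 40% or more at the single tested concentration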;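 further: wild-type TIM10 isogenic control strain grown at permissive 25 °C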
NALP3 yeast inh: inhibitors of NALP3 inflammasome in yeast; Yeast reconstituted NLRP3/ASC/caspase-1, beta-gal luminescence, 24 h; AID 2825; actives 0.39% (n = 330,000); inhibition, % at 10 µM;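 active means inhibition of 50% or more; inactive means inhibition below 50%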
SKKanGAS inh: SKKanGAS growth inhibition. inhibition, % at 7.5 µM. S. pyogenes SKKanGAS, kanamycin growth, BacTiter-Glo, 6 h. actives 1.3% (n = 300,000);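 active means mean replicate score, as percent of positive control median, at least 50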;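 further: strain carries kanamycin resistance gene driven by streptokinase promoter and grows in 40 µg/ml kanamycin; loss of luminescence reflects streptokinase promoter inhibition or plain growth inhibition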
tim10-1 conf: tim10-1 yeast growth inhibition, confirmed. inhibition, % at 20 µM. S. cerevisiae tim10-1 ts strain growth, BacTiter-Glo, 24 h. actives 56% (n = 7,400). AID 463213. shares compounds with tim10-1 inh;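 active means inhibition of yeast growth at or above a set limit in either of two repeat tests at 20 µM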;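 further: tim10-1 mutant grown at permissive 25 °C to find synthetic lethal compounds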
TIM10 conf: confirmation of TIM10 yeast growth inhibitors. inhibition, % at 10 µM. actives 63% (n = 4,600). shares compounds with TIM10 inh. S. cerevisiae tim10 strain growth, BacTiter-Glo luminescence, 24 h;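 active means inhibition of yeast growth at or above a set limit in either of two replicates at 10 µM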; further: this counterscreen used the strain with wild-type TIM10
tim23-1 confirm: tim23-1 yeast growth inhibition, confirmed. S. cerevisiae tim23-1 growth, BacTiter-Glo luminescence, 24 h. inhibition, % at 20 µM. actives 83% (n = 4,400). shares compounds with tim23-1 inh. AID 463218;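 active means inhibition above about 39% in either of two replicate wells at 20 µM, limit read from the data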;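 further: temperature-sensitive tim23-1 mutant grown at 25 °C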
A number is an active result.

What do the screens show for `O=C(NC(NC(=S)Nc1ccccc1C(=O)O)C(Cl)(Cl)Cl)c1cccc([N+](=O)[O-])c1` (configuration not stated)?
tim23-1 inh: inactive; NALP1 yeast inh: inactive; tim10-1 inh: inactive; TIM10 inh: inactive; NALP3 yeast inh: inactive; SKKanGAS inh: inactive

Results for C/C(=N\OC(=O)Nc1ccc(Cl)cc1)c1ccc(F)c(F)c1 ?
tim23-1 inh: 57; NALP1 yeast inh: inactive; tim10-1 inh: 51; TIM10 inh: inactive; NALP3 yeast inh: inactive; SKKanGAS inh: inactive; tim10-1 conf: 54; tim23-1 confirm: 59

Results for Oc1c(C=Nc2cccnc2)sc2ccccc12 ?
tim23-1 inh: inactive; NALP1 yeast inh: inactive; tim10-1 inh: inactive; TIM10 inh: inactive; NALP3 yeast inh: inactive; SKKanGAS inh: inactive

Results for O=C(CSc1nc(=O)n(CCCN2CCOCC2)c2c1CCC2)Nc1ccccc1F ?
tim23-1 inh: inactive; tim10-1 inh: inactive; TIM10 inh: inactive; NALP3 yeast inh: inactive; SKKanGAS inh: inactive

How did Nc1ccc2c(c1)C(=O)C(=O)c1ccccc1-2 do in these assays?
tim23-1 inh: 73.2; NALP1 yeast inh: inactive; tim10-1 inh: 92.2; TIM10 inh: 93.8; NALP3 yeast inh: inactive; SKKanGAS inh: 86.2; tim10-1 conf: 91.9; TIM10 conf: 98.8; tim23-1 confirm: 68.8

How did O=C(NO)c1ccc(C(=O)N(C2CCCCC2)C2CCCCC2)cc1 do in these assays?
tim23-1 inh: 64; NALP1 yeast inh: inactive; tim10-1 inh: 53; TIM10 inh: 51; NALP3 yeast inh: inactive; SKKanGAS inh: inactive; tim10-1 conf: 41; TIM10 conf: 39; tim23-1 confirm: 71

Results for COc1ccc(O)c(-c2cc(-c3ccc(F)cc3)n[nH]2)c1 ?
tim23-1 inh: 63; NALP1 yeast inh: inactive; tim10-1 inh: 49; TIM10 inh: inactive; NALP3 yeast inh: inactive; SKKanGAS inh: inactive; tim10-1 conf: inactive; tim23-1 confirm: 72

What do the screens show for `N/C(=N\OC(=O)/C=C/c1ccccc1)c1ccc(Cl)cc1`?
tim23-1 inh: inactive; NALP1 yeast inh: inactive; tim10-1 inh: inactive; TIM10 inh: inactive; NALP3 yeast inh: inactive; SKKanGAS inh: inactive

What do the screens show for `CC(C)Sc1nc(N)nc(-c2cccs2)c1C#N`?
tim23-1 inh: 64.5; NALP1 yeast inh: inactive; tim10-1 inh: 48.1; TIM10 inh: inactive; NALP3 yeast inh: inactive; SKKanGAS inh: inactive; tim10-1 conf: inactive; tim23-1 confirm: inactive

How did CC1=C(CC(=O)c2ccccc2)C(=O)c2ccccc2C1=O do in these assays?
tim23-1 inh: 64; NALP1 yeast inh: inactive; tim10-1 inh: 48; TIM10 inh: inactive; NALP3 yeast inh: inactive; SKKanGAS inh: inactive; tim10-1 conf: 42; tim23-1 confirm: 69

What do the screens show for `O=C(COC(=O)CC1CCS(=O)(=O)C1)Nc1ccc(F)cc1` (configuration not stated)?
tim23-1 inh: inactive; tim10-1 inh: inactive; TIM10 inh: inactive; NALP3 yeast inh: inactive

Results for CCc1sc(/C=C(/C#N)C(N)=S)cc1[N+](=O)[O-] ?
NALP1 yeast inh: inactive

What do the screens show for `Cc1ccc(SCCC(=O)OC(C)C(=O)Nc2ccccc2)cc1` (configuration not stated)?
tim23-1 inh: inactive; tim10-1 inh: inactive; TIM10 inh: inactive; NALP3 yeast inh: inactive; SKKanGAS inh: inactive

Results for CCOC(=O)C1=CNS(=O)(=O)NC1c1ccc(C(=O)OC)cc1 (configuration not stated) ?
tim23-1 inh: inactive; tim10-1 inh: inactive; TIM10 inh: inactive

Results for CCOC(=O)/C(C#N)=N/Nc1ccc(S(=O)(=O)Nc2cc(OC)nc(OC)n2)cc1 ?
tim23-1 inh: inactive; tim10-1 inh: inactive; TIM10 inh: inactive; NALP3 yeast inh: inactive; SKKanGAS inh: inactive
